Experimental data as given in PubChem BioAssay (NCATS).
A number with no mark means an inactive call. Active and inactive are the calls of the source. The call rests on the fitted dose curve; in most records, active means well fitted curve in the direction sought with a large enough effect; inconclusive means small, poorly fitted or top-dose-only effect, or another doubt; inactive means no such curve, though single readings can be large or run the other way.

Molecular target: Alpha-galactosidase (Coffea arabica) (UniProt Q42656)
Assay: Counterscreen for Glucocerebrosidase Inhibitors: qHTS Assay for Coffee Bean alpha-Galactosidase at pH 4.5 (AID 957);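 further: plate controls were enzyme alone for no effect and no enzyme for full effect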
Conditions: purified coffee bean alpha-galactosidase, fluorogenic substrate; series mostly up to 76.9 µM; activity change, negative = inhibition: at the top concentration
Text: NIH Chemical Genomics Center [NCGC]
NIH Molecular Libraries Screening Centers Network [MLSCN]
PI Name: Zheng, Wei [NIH]
Alpha-galactosidase is a homodimeric glycoprotein that hydrolyzes the terminal alpha-galactosyl moieties from glycolipids and glycoproteins. Deficiency of this enzyme results in Fabry Disease with progressive accumulation of globotriaosylceramide and other glycosphingolipids in vascular endothelial cells that causes renal failure, myocardial infarction and stroke, and premature death in patients. It has reported that the improper folding and trafficking of alpha-galactosidase resulted from the genetic mutations may account for a significant numbers of Fabry patients. […] We optimized this coffee bean alpha-galactosidase assay in 1536-well plate format as a counter-screen assay for identifying the selective small molecule inhibitors of other lysosomal enzymes.
NCGC Assay Protocol Summary:
This is a fluorogenic enzyme assay with 4-Methylumbelliferyl alpha-D-galactopyranoside as the substrate and green coffee bean […] (from Sigma-Aldrich) as the enzyme preparation. Upon the hydrolysis of this fluorogenic substrate, the resulting product, […]. 4-Methyllumbelliferone, can be excited at 365 nm and emits at 440 nm which can be detected by a standard fluorescence plate reader. Data were normalized to the controls for basal activity (without enzyme) and 100% activity (with enzyme). In the AC50 values were determined from concentration-response data modeled with the standard Hill equation.
Assay buffer: 50 mM citric acid, 0.005% Tween-20, pH 4.5. (pH 5.9 is an optimal condition for this enzyme assay. This assay in pH 4.5 is used for comparison the inhibitor activities with the human alpha-galactosidase assay)
1536-well assay protocol for the coffee bean alpha-galactosidase:
(1) Add 2 ul/well of enzyme (2 nM final)
(2) Add 23 nL compounds in DMSO solution. The final titration was 0.7 nM to 77 uM.
(3) Add 1 ul of substrate (80 uM final)
(4) Incubate at room temperature for 20 min.
(5) Add 2 ul stop solution (1M NaOH and 1M Glycine mixture, pH 10)
(6) Detect the assay plate in a ViewLux plate reader (PerkinElmer) with Ex=365 nm and Em=440nm.
Keywords: Alpha-galactosidase, Fabry Disease, pharmacological chaperone, chaperone therapy, high throughput screening, alpha-galactosidase inhibitor, MLSMR, MLSCN, NIH Roadmap, qHTS and NCGC

Alpha-galactosidase (Coffea arabica), sequence (Q42656 whole entry, looked up): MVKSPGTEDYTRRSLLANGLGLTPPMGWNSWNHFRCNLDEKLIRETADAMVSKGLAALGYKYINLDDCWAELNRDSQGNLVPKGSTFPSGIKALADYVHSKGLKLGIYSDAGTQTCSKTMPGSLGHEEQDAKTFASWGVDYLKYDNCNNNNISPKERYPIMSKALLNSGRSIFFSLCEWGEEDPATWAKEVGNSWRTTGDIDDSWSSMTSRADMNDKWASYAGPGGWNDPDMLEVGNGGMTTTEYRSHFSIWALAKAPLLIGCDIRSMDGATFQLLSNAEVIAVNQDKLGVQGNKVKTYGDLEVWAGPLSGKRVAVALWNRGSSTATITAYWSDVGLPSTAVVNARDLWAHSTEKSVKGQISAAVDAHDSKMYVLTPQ

SMILES | activity change, negative = inhibition | outcome
CCN(CC)CCOCCOC(=O)C1(c2ccccc2)CCCC1 | -1% | 
C(=C\c1ccccc1)/CN1CCN(C(c2ccccc2)c2ccccc2)CC1 | -0.977% | 
CN(C)CCCN1c2ccccc2Sc2ccccc21 | -0.984% | 
CCc1cccc2c3c([nH]c12)C(CC)(CC(=O)O)OCC3 (stereo not given) | 1.48% | 
Oc1cc(O)c2c(c1)O[C@H](c1ccc(O)c(O)c1)[C@H](O)C2 | 2.41% | 
OCCN1CCN(CCCN2c3ccccc3C=Cc3ccccc32)CC1 |  | inactive
Cn1c(=O)c2c(ncn2C)n(C)c1=O | 0.337% | 
CC1=C(CC(=O)O)c2cc(F)ccc2/C1=C\c1ccc(S(C)=O)cc1 (stereo not given) | 1.74% | 
CCCCCCCCC(=O)NCc1ccc(O)c(OC)c1 | -3.24% | 
NC(=O)CN1CCCC1=O | 4.72% | 
Cc1cc(C(C)(C)C)c(O)c(C)c1CC1=NCCN1 | -0.675% | 
COC(=O)[C@@H](N)Cc1ccc(O)c(O)c1 | -1.4% | 
CSc1ccc(C(=O)c2[nH]c(=O)[nH]c2C)cc1 | -2.94% | 
O=c1[nH]c2ccccc2n1CCCN1CCN(C(c2ccccc2)c2ccccc2)CC1 | -1.87% | 
CCc1cccc(N(C)C(N)=Nc2cccc3ccccc23)c1 | -8.24% | 
O=C(CCCN1CCC(O)(c2cccc(C(F)(F)F)c2)CC1)c1ccc(F)cc1 | -1.42% | 
O=C1NCN(c2ccccc2)C12CCN(CCCC(c1ccc(F)cc1)c1ccc(F)cc1)CC2 | -10% | 
COc1ccc2c(c1)c(CC(=O)O)c(C)n2C(=O)c1ccc(Cl)cc1 | -1.45% | 
c1cnc(N2CCN(Cc3ccc4c(c3)OCO4)CC2)nc1 | -4.37% | 
O=C(O)c1cccnc1Nc1cccc(C(F)(F)F)c1 | 2.65% | 

SMILES | activity change, negative = inhibition | outcome
NCCc1ccc(O)c(O)c1 | 1.88% | 
CCCCNc1ccc(C(=O)OCCN(C)C)cc1 | -0.752% | 
CCC(=O)c1ccc2c(c1)N(CCCN(C)C)c1ccccc1S2 | -2.14% | 
COc1cc(C(=O)OCCCN2CCCN(CCCOC(=O)c3cc(OC)c(OC)c(OC)c3)CC2)cc(OC)c1OC | -0.976% | 
CN1CCC(=C2c3ccccc3CC(=O)c3sccc32)CC1 | 0.0208% | 
C[N+](C)(C)CCCCCCCCCC[N+](C)(C)C | 3.95% | 
COc1cc2c(cc1OC)-c1cc(=Nc3c(C)cc(C)cc3C)n(C)c(=O)n1CC2 | -2.75% | 
NC(N)=NC(=O)c1nc(Cl)c(N)nc1N | -3.02% | 
CN(C(=O)CCCOc1ccc2[nH]c(=O)ccc2c1)C1CCCCC1 | 0.0935% | 
O=C(CCNNC(=O)c1ccncc1)NCc1ccccc1 | -2.19% | 
COc1ccc(C(=O)N2CCCC2=O)cc1 | 3.34% | 
CCCC(C(=O)OCCN(CC)CC)(c1ccccc1)c1ccccc1 | -5.24% | 
C[C@H](N)[C@H](O)c1ccc(O)c(O)c1 | 1.52% | 
CN(C)C(=O)Oc1cccc([N+](C)(C)C)c1 | 1.8% | 
COC(=O)C1=CCCN(C)C1 | 0.191% | 
O=C(c1ccc(F)cc1)C1CCN(CCn2c(=O)[nH]c3ccccc3c2=O)CC1 | -2.42% | 
CCNC(=O)N1CCN(CCCC(c2ccc(F)cc2)c2ccc(F)cc2)CC1 | -2.7% | 
C[C@]12CCC(=O)C=C1CC[C@@H]1[C@@H]2[C@@H](O)C[C@@]2(C)[C@H]1CC[C@]2(O)C(=O)CO | 1.07% | 
C#CCN(C)Cc1ccccc1 | -2.37% | 
C[C@]12CC[C@@H]3c4ccc(O)cc4CC[C@H]3[C@@H]1CCC2=O | 0.518% | 
